Assay results from PubChem BioAssay (NCI).
Compounds without any hit were thinned out: in the full panel of roughly 83,000, 20% have a hit.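 For each line, cells grew in 96-well plates with the test compound present at a single concentration for 48 hours.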 Values without a mark were called inactive. The source made the active and inactive calls.

Tested on: HOP-92 NSCLC
Experiment: NCI-60 one-dose screen, 48 h (100 = growth as untreated, 0 = no growth, -100 = all killed)
Settings: 10 µM unless noted
Experimental: Growth inhibition of the HOP-92 human Non-Small Cell Lung tumor cell line is measured as a screen for anti-cancer activity. Cells are grown in 96 well plates and exposed to the test compound for 48 hours. Compounds are tested at a single concentration, which is 10^-5 M for most compounds. The reported endpoint is percent growth (GI% or GIPRCNT), where numbers from 0 - 100% represent growth inhibition, and numbers from -100% - 0 represent cell death. For example, a value of 40 represents 60% growth inhibition. A value of 0 means no net growth occurred over the course of the experiment. A value of -40 indicates 40% of cells at the beginning of the experiment died by the end of the experiment. A value of -100 means all cells are dead at the end of the experiment.
NCI-60 Human Tumor Cell Lines Screen was performed using the standard one-dose NCI protocol, which is described in more detail at https://dtp.cancer.gov/discovery_development/nci-60/default.htm.
Compounds with GIPRCNT values below 10 were considered active. Activity score was based on GIPRCNT using the following formula: […]
Score is 0 for GIPRCNT values of 100 or above, 50 for GIPRCNT values of 0, and 100 for GIPRCNT values of -100.

Row | SMILES | growth
1 | CCCCNCC(O)c1cc(-c2ccc(C(F)(F)F)cc2)nc(-c2ccc(C(F)(F)F)cc2)c1 (stereo not given) | -86% (active)
2 | CC(=O)OC1Oc2ccccc2-c2oc3nc(=N)n(C)c-3cc21 (stereo not given) | 99.1%
3 | COc1ccc(-c2cn(-c3cccc(C(=O)/C=C/c4ccc(O)c(OC)c4)c3)c(=O)[nH]2)cc1 | 22.6%
4 | COc1cc2c(cc1OC)C(=O)OC2 | 75.5%
5 | C=CCOc1c(Br)cc(Br)cc1Br | 90.6%
6 | O=C(NCC(c1ccsc1)N1CCCCCC1)c1ccc(C(F)(F)F)cc1 (stereo not given) | 99%
7 | CC(C)CC(NC(=O)C(CCCN=C(N)N)NC(=O)OCc1ccccc1)C(=O)NC(CNC(=O)/C=C/c1ccccc1)C(C)C (stereo not given) | 89.2%
8 | O=C(CS)OCC(COC(=O)CS)(COC(=O)CS)COC(=O)CS | 108%
9 | CCCc1n(Cc2ccc3ccccc3n2)cc[n+]1Cc1ccc2ccccc2n1 | 16%
10 | COc1cc2nccc(Oc3ccc(NC(=O)C4(C(=O)Nc5ccc(F)cc5)CC4)cc3)c2cc1OC(=O)c1ccc(N)cc1 | -13.3% (active)
11 | C#CC[C@@H]1C[C@]2(C)[C@H]3CC=C4[C@H]5CC(C)(C)CC[C@]5(C(=O)NCCCCN)CC[C@@]4(C)[C@]3(C)CC[C@H]2C(C)(C)[C@H]1OC(C)=O | 2.98% (active)
12 | O=C(Nc1ccc(Cl)c(C(F)(F)F)c1)c1ccc(Nc2ccc(Cl)nn2)cc1 | 82.8%
13 | C=C(C)[C@@H]1CC[C@]2(C)[C@H](CC=C3[C@@H]4C[C@](C)(C(=O)N5CCN(C)CC5)CC[C@]4(C)CC[C@]32C)[C@@]1(C)CCC#N | 32.7%
14 | COc1ccc2c(c1)CCCC21C(=O)Nc2ccccc21 (stereo not given) | 99.3%
15 | O=[N+]([O-])c1ccccc1CN1CCCCC1 | 89.7%
16 | CC1=C(O)C(=O)C(c2c(C)cc(C)c(Br)c2C)=C(O)C1=O | 83.7%
17 | Nc1ncnc2c1N=C(c1ccc(F)cc1)CC(c1sc(Cl)nc1Cl)N2 (stereo not given) | 71%
18 | COc1ccc(-c2nsc3c2NC(=O)CC3c2ccc3c(c2)OCO3)cc1 (stereo not given) | 2.96% (active)
19 | COc1ccc(C(=O)C(CN(C)C)c2ccccc2)cc1 (stereo not given) | -4.35% (active)
20 | O=c1c2sc3ncc(Cl)cc3c2nnn1-c1cccc(Cl)c1 | 63.8%

Row | SMILES | growth
21 | O=C(Cc1ccc(Nc2ccnc(C(F)(F)F)c2)cc1)N/N=C/c1ccccc1O | 75.8%
22 | CCOC(=O)Nc1ccc2nc(-c3cscn3)[nH]c2c1 | 114%
23 | CC(C)c1ccc(Cn2ccc3c4c(N)nc(NC5CC5)nc4ccc32)cc1 | -88.2% (active)
24 | CN(CCO)c1ccc(N2Cc3ccccc3OC3=C2C(=O)c2c(O)ccc(O)c2C3=O)cn1 | -71.9% (active)
25 | CCCCCNCCCCCNc1cc(OC)cc2cccnc12 | 9.38% (active)
26 | O=C1OCC2=C1C(c1cccc(Br)c1)c1cc3c(cc1N2CCO)OCCO3 (stereo not given) | 25.2%
27 | CCSc1ccc([C@@H]2[C@@H](N)C(=O)N2c2cc(OC)c(OC)c(OC)c2)cc1 | 113%
28 | NC(N)=N/N=C\c1cccc(OCc2ccccc2)c1 | 40.9%
29 | C/C(=N\OC(=O)Nc1ccccc1)c1ccccc1 | 126%
30 | Cc1ccc(N=CNN=C(N)N)cc1 | 109%
31 | CCN(CC)c1ccc2nc3c4ccccc4c(=O)cc-3n(-c3ccccc3)c2c1 | -7.83% (active)
32 | CCCCn1c(-c2ccc(F)cc2)nc2cc(OC)c(OC)cc2c1=O | 66.1%
33 | COc1ccc(NC(=O)/C=C/c2ccc(NC(=O)N3CCCC3)cc2)cn1 | 103%
34 | CC(=O)OC1Oc2cc(C)c(C)cc2-c2oc(=O)c(-c3cc4ccccc4oc3=O)cc21 (stereo not given) | 88.3%
35 | CC(=O)O[C@H]1[C@H](CC#CC#CC[C@@H]2C[C@]3(C)[C@H]4CC=C5[C@H]6[C@@H](C)[C@H](C)CC[C@]6(C(=O)NCCCCCCCCN)CC[C@@]5(C)[C@]4(C)CC[C@H]3C(C)(C)[C@H]2OC(C)=O)C[C@]2(C)[C@H]3CC=C4[C@H]5[C@@H](C)[C@H](C)CC[C@]5(C(=O)NCCCCCCCCN)CC[C@@]4(C)[C@]3(C)CC[C@H]2C1(C)C | 92.3%
36 | CCCc1cc2c(cc1CN(Cc1cc3c(cc1CCC)OCO3)C(=N)OCC)OCO2 | 55%
37 | C/C(=C\C(=N\N=C(N)N)c1ccc(Cl)cc1)c1ccc(Cl)cc1 | -77% (active)
38 | COc1ccc2c(c1)N(CCO)C1=C(C(=O)OC1)C2c1cccc(Br)c1 (stereo not given) | 42.7%
39 | Cc1[nH]nc2ccc3nc(-c4ccc5[nH]ncc5c4)c4c(c3c12)CCCC4 | 2.41% (active)
40 | COc1cc(Nc2ccnc3ccc(Br)cc23)cc(OC)c1OC | 49%
